Screening data: PubChem BioAssay, National Center for Advancing Translational Sciences (NCATS)
hERG WT inh: qHTS for Inhibitors of KCHN2 3.1: Wildtype qHTS; U2OS, BacMam KCNH2, thallium flux FluxOr; active compounds read low; activity change, % at 1.84 µM; Voltage-gated inwardly rectifying potassium channel KCNH2 (Homo sapiens), Q12809; AID 720551, 2013; actives 0.37% (n = 340,000);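 active means maximum activity change below -70%; inconclusive means maximum activity change between -70% and -50%; inactive means maximum activity change above -50%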; further: on the % scale 0 is the no-effect control and ±100 the full control effect
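U2OS cells transduced with wild-type KCNH2 virus are loaded with FluxOr dye for 45 min, and thallium flux is measured in kinetic reads before and after stimulation buffer. Rate constants are normalized to DMSO controls.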
GRP78 ERSR act: qHTS for Inducers of the Endoplasmic Reticulum Stress Response (ERSR) in Human Glioma: qHTS. U87-MG GRP78 promoter luciferase reporter, 16 h. Potency, µM, inactives show top-dose activation, hits mostly activators. actives 0.02% (n = 420,000). AID 602332, 2012; active means well fitted activation curve with a large enough effect; inconclusive means small, poorly fitted or top-dose-only effect; inactive means no such curve, though single readings can be large or run the other way; further: potency means the concentration at half of the fitted maximal effect; series mostly up to about 76 µM; % of control where 0% means no effect; nearly all actives have a fitted effect of over 35% in size
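Stably transfected U87-MG human glioma cells carrying a GRP78-based luminescent sensor were seeded at 1000 cells/well, pin-dosed with compounds and incubated 16 h. Luciferase reagent was then added, and end-point luminescence was read after 10 min at room temperature.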
TRPML1 ag: qHTS for Agonists of the Human Mucolipin Transient Receptor Potential 1 (TRPML1); Mucolipin-1 (Homo sapiens), Q9GZU1; actives 0.12% (n = 410,000); TRPML1-expressing cells, Ca2+ dye fluorescence, FDSS; activation, % (test concentration not listed); in the data active means activation above about 50%; inconclusive means mostly about 30% to 49%; further: 0% is about no effect
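Tet-induced TRPML1-DL cells, 1,500 per well, cultured overnight, were loaded with a no-wash Ca2+ dye for 45–90 min. Calcium fluorescence was recorded on the FDSS for 110 s after compound addition, before the EC80 agonist (4 uM 54-4) was added.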
TRPML1 blocker: qHTS for Inhibitors of the Human Mucolipin Transient Receptor Potential 1 (TRPML1); TRPML1-inducible cells, Ca2+ dye fluorescence, FDSS; active compounds read low; inhibition of EC80 agonist-evoked calcium signal; activity change, negative = inhibition, % (no concentration beside the values); actives 0.02% (n = 390,000); AID 624415, 2012; in the data active means activity change below about -50%; inconclusive means between about -30% and that limit;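 further: stimulus is agonist 54-4 at its EC80 concentration; on the % scale 0 is the no-effect control and ±100 the full control effect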
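Tet-induced TRPML1-DL cells loaded with Ca8 no-wash calcium dye were read kinetically on FDSS. Compound addition was followed by EC80 agonist 54-4 (4 uM final); inhibition was read over 110 s.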
KCNH2 3.1 block: qHTS for Inhibitors of KCHN2 3.1: Mutant qHTS. U2OS KCNH2 3.1, thallium flux FluxOr; active compounds read low. AID 720553, 2013. activity change, % (tested at about 1.8 µM). actives 0.95% (n = 340,000);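 active means maximum activity change below -70%; inconclusive means maximum activity change from -70% to -50%; inactive means maximum activity change above -50%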;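 further: thallium influx rate constant from kinetic fluorescence after stimulation buffer; on the % scale 0 is the no-effect control and ±100 the full control effect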
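FluxOr-based Tl+ influx in U2OS cells transduced with KCNH2 3.1 virus; rate constants normalized to DMSO controls.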
TSG101-PTAP inh: qHTS Assay for Iinhibitors of HIV-1 Budding by Blocking the Interaction of PTAP/TSG101 | Fluorescence polarization, FITC-PTAP peptide / Tsg101 binding | Potency, µM (doses to about 115 µM), without a hit: at the top dose activity change, negative = inhibition, hits mostly inhibitors | 340,000 tested, under 10 active | AID 493005, 2010; active means well fitted inhibition curve with a large enough effect in the main read-out, with a control signal flat, not every such curve was filed as active; inconclusive means small, poorly fitted or top-dose-only effect, or effect the other way, or a change in a side signal; inactive means no such curve, though single readings can be large or run the other way; further: potency means the concentration at half of the fitted maximal effect; % of control where 0% means no effect
Target sequence (Q99816 whole entry, looked up): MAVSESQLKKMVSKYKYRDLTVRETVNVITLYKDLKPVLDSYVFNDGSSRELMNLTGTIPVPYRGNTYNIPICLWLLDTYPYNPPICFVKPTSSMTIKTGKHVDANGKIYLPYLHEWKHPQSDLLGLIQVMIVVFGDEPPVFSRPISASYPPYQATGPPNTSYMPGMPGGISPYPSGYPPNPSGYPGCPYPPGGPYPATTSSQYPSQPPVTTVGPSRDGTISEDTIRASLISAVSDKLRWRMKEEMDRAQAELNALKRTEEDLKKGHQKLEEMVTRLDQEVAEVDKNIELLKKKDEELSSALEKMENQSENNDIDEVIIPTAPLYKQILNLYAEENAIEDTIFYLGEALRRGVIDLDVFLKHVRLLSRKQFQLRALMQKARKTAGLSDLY
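Steps: Tsg101 binding domain dispensed (10 uM final), compounds pinned in DMSO, FITC-labeled PTAP-motif peptide added (50 nM final); after 20 min binding at room temperature, polarization measured.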
Active calls of the source: *; ? = inconclusive; . = not tested or not shown. Rows were chosen to be rich in hits. Some 1% of all compounds tested hit in one or more screens of this group.

SMILES	hERG WT inh	GRP78 ERSR act	TRPML1 ag	TRPML1 blocker	KCNH2 3.1 block	TSG101-PTAP inh
Cc1cc(/C=C\c2ccccc2)nc2ccccc12	-28	6%	1	5	-189*	0%
COc1ccc(CN(C)C(C)C(=O)Nc2ccc([N+](=O)[O-])cc2Cl)cc1OC (stereo not drawn)	0	-8%	1	5	-85*	-4%
CCOC(=O)c1[nH]c2ccc(F)cc2c1NC(=O)CN1CCN(C/C=C/c2ccccc2)CC1	-90*	-10%	0	-5	?	-1%
COc1cc(OC)c2c(C)cc(=O)oc2c1C(CCN1CCN(c2ccccc2)CC1)c1ccc2c(c1)OCO2 (stereo not drawn)	-92*	-3%	1	-19	-103*	-4%
O=C(CSc1nnc(-c2ccccn2)n1-c1ccc(Cl)cc1)Nc1ccc2c(c1)OCO2	10	-4%	1	0	-73*	1%
Fc1ccc(N2CCN(Cc3ccc4c(c3)CN(Cc3cccn3-c3ncccn3)CCO4)CC2)cc1	.	-3%	.	.	.	.
CCOC(=O)C1(Cc2cccc(OC)c2)CCN(Cc2ccc(OC)c(OC)c2)CC1	18	-3%	0	-13	-70*	1%
CCOC(=O)C1(CCOc2ccccc2)CCN(Cc2cc(OC)c3c(c2)OCO3)CC1	-32	-4%	1	13	-71*	1%
O=C(NC(=S)Nc1cccc2c(O)cccc12)c1ccco1	2	-2%	2	7	-1	-5%
O=C(CCN1C(=O)/C(=C/c2ccccc2F)SC1=S)Nc1cccnc1	-34	-4%	0	-4	-107*	-4%
CCOc1ccc(C2=Nn3c(nnc3-c3ccccc3)SC2)cc1Cl	-2	-6%	0	14	-203*	-4%
COc1cc(NC(=O)c2cc(-c3ccco3)on2)c(OC)cc1Cl	-26	-5%	0	8	-81*	-4%
COc1cc2c(cc1OC)-c1cc(Nc3ccc(C(=O)O)cc3)nc(=O)n1CC2	7	6%	0	28	-93*	0%
Cc1cccc(C(=O)N[C@H]2CC[C@@H](n3cc(C(=O)N4CCCC4)nn3)CC2)c1	.	-6%	.	.	.	.
O=C(CNS(=O)(=O)c1cccc(Cl)c1)Nc1ccc(-c2nc3ccccc3s2)cc1	-8	2%	1	-7	-74*	-6%
CCc1nccn1S(=O)(=O)c1ccc2ccc(C)cc2c1	7	-5%	1	-2	-71*	0%
CO/N=C1\C[C@]2(C[C@@H]3C[C@H](C/C=C(/C)C[C@@H](C)/C=C\C=C4\CO[C@@H]5[C@@H](O)C(C)=C[C@@H](C(=O)O3)[C@]45O)O2)O[C@@H](/C(C)=C/C(C)C)[C@H]1C	.	-11%	.	.	.	.
O=[N+]([O-])c1cccc(COc2ccccc2CN2CCOCC2)c1	1	-4%	-1	-8	6	-8%
CCC1C(=O)NCCN1Cc1ccc2c(c1)CN(Cc1cc(OC)c3c(c1)OCO3)CCO2 (stereo not drawn)	.	-4%	.	.	.	.
Cc1cc(C)nc(S[C@H]2C[C@@H](C(=O)N3CCN(c4ccccc4F)CC3)N(Cc3ccccc3C(F)(F)F)C2)n1	.	5%	.	.	.	.
CCOc1ccc(N2C(=O)CC(N3CCN(c4ccc([N+](=O)[O-])cc4)CC3)C2=O)cc1 (stereo not drawn)	-10	14%	-1	25	-91*	0%
CC(C)(C)c1ccc(S(=O)(=O)NCC(=O)Nc2ccc(-c3nc4ccccc4s3)cc2)cc1	1	-1%	-1	7	-4	-2%
Cc1cc(N/N=C/c2ccccc2Br)nc2ccccc12	-21	6%	7	44	-82*	1%
O=c1nc(-c2ccccc2)cc(C(F)(F)F)[nH]1	-4	-4%	0	2	-11	-11%
O=C(NC[C@@H]1CCCN2CCCC[C@H]12)c1cnn(-c2nccc(-c3cc4ccccc4o3)n2)c1C1CC1	.	-6%	.	.	.	.
SMILES	hERG WT inh	GRP78 ERSR act	TRPML1 ag	TRPML1 blocker	KCNH2 3.1 block	TSG101-PTAP inh
Cc1ccc(NC(=O)/C(=C/c2cccc([N+](=O)[O-])c2)NC(=O)C2CCCCC2)cc1	19	-2%	1	12	-79*	-4%
O=C(Nc1ccccc1N1CCN(C(=O)c2ccc(Cl)cc2)CC1)c1cc(Br)ccc1Cl	-121*	-1%	3	79	-101*	-3%
O=C(c1ccc([N+](=O)[O-])cc1)N1CCN(C(=O)c2cccnc2)CC1	6	-3%	-1	50	0	0%
O=C(NCCc1ccc(Cl)cc1)c1ccc(=O)[nH]c1	-1	3%	0	-15	9	-2%
CCOc1ccc(C(=O)CCC(=O)N(CC)CC(=O)NCc2ccc(Cl)cc2)cc1	-160*	4%	-1	11	-2	-1%
Oc1cc(-c2nc3ccccc3s2)cc2c1OCCN(Cc1cccn1-c1ncccn1)C2	.	-3%	.	.	.	.
CCC1(C2CCN(Cc3cccc(Cl)c3)CC2)NC(=O)N(CC2COc3ccccc3O2)C1=O (stereo not drawn)	.	-3%	.	.	.	.
CNC(=S)NC1CC2CCCC(C1)N2Cc1ccc(C)cc1 (stereo not drawn)	.	-4%	0	17	-83*	-2%
Cc1ccccc1C1(CC(=O)N2CCC[C@H]2C(N)=O)CC(=O)N(C2CCCC2)C1=O (stereo partly drawn)	.	0%	.	.	.	.
Cc1cccc(NC(=O)CN2CCN(C(=O)c3cccc(-n4cnnn4)c3)CC2)c1C	26	-5%	0	-10	-7	-1%
Cc1c(F)cccc1NC(=O)CSCC(=O)Nc1ccccc1	2	-4%	1	-55*	-9	-2%
CCOC(=O)/C(=C/c1ccc(OC(F)F)cc1)C1=Nn2c(nnc2-c2ccc(Cl)cc2)SC1	?	-14%	2	-7	-83*	-5%
CC(C)C[C@H]1CN=C(Nc2ccccc2)N1CCc1cccc(F)c1	12	1%	80*	9	-48	-3%
Cc1cc(N/N=C/c2ccc(F)cc2)nc(NCc2ccccc2)n1	10	1%	2	28	-100*	-1%
